According to the supplement of paper PMC7366291:
Structures can show the parent of a compound that is named as a salt. ± gives the standard deviation or the standard deviation of the averaged measurements.

Key:
Settings in all cases: 25 µM; exposure: 24-48 hpf
[1] = system: Danio rerio Tg(wt1b:EGFP) embryo, pronephros; assay: glomerular separation, fold change vs DMSO control; higher = glomeruli further apart (abnormal)
In short: (§1)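 Dechorionated Tg(wt1b:EGFP) zebrafish embryos were incubated at 28.5°C from 24 to 48 hpf with 25 μM compound in HEPES-buffered E3 containing 0.5% DMSO and 0.003% PTU. Distances and angles between 16 manually set points on maximum projections of dorsal pronephros images were measured in Fiji, with values over 2 SD from the feature mean excluded. Each feature is a fold change relative to the mean of same-day DMSO-treated embryos.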

[2] = system: Danio rerio Tg(wt1b:EGFP) embryo, pronephros; assay: glomerular width (mean of left and right), fold change vs DMSO control; higher = wider glomerulus
In short: as §1

[3] = system: Danio rerio Tg(wt1b:EGFP) embryo, pronephros; assay: fraction of imaged embryos annotated as normal kidney; higher = less nephrotoxic; extreme values may be limits of the assay
In short: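 Tricaine-anaesthetised Tg(wt1b:EGFP) zebrafish larvae were oriented dorsally in agarose-filled 96-well plates, and their pronephroi were recorded by widefield fluorescence at 470 nm in 10 z-slices. Before this, the dechorionated embryos had been exposed in 12-well plates to 25 μM compound in 0.5% DMSO and 5 mM HEPES-buffered E3 with 0.003% PTU, from 24 to 48 hpf at 28.5°C. Maximum projections were annotated manually for each embryo, and the read-out is the fraction per treatment classed as normal kidney.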

[4] = system: Danio rerio Tg(wt1b:EGFP) embryo, pronephros; assay: pronephric angle neck segment to proximal convoluted tubule (mean of left and right), fold change vs DMSO control; higher = larger pronephric angle
In short: as §1

SMILES | glomerular separation [1] | glomerular width [2] | fraction of imaged embryos annotated as normal kidney [3] | pronephric angle neck segment [4]
C1CCc2nnnn2CC1 [Pentylenetetrazole] | 0.925 ± 0.28 | 0.994 ± 0.07 | 0.8 | 0.956 ± 0.021
COc1cccc(C2(O)CCCCC2CN(C)C)c1 (stereo unspecified) [Tramadol hydrochloride] | 0.728 ± 0.23 | 0.989 ± 0.021 | 0.833 | 0.9988 ± 0.0034
NCC(O)c1ccc(O)cc1 (racemic) [(+,-)-Octopamine hydrochloride] | 0.97 ± 0.66 | 0.94 ± 0.042 | 0.909 | 0.987 ± 0.059
CC(=O)O[C@H]1C[C@H](O[C@H]2[C@@H](O)C[C@H](O[C@H]3[C@@H](O)C[C@H](O[C@H]4CC[C@@]5(C)[C@H](CC[C@@H]6[C@@H]5C[C@@H](O)[C@]5(C)[C@@H](C7=CC(=O)OC7)CC[C@]65O)C4)O[C@@H]3C)O[C@@H]2C)O[C@H](C)[C@H]1O[C@@H]1O[C@H](CO)[C@@H](O)[C@H](O)[C@H]1O [Lanatoside C] | 1.4 ± 0.72 | 0.929 ± 0.065 | 0.917 | 1.01 ± 0.041
CN1CCC2(C)c3cc(O)ccc3N(C)C12 (single isomer, unassigned; (-)) [(-)-Eseroline fumarate salt] | 0.883 ± 0.34 | 1.01 ± 0.025 | 0.917 | 1.02 ± 0.043
O=P1(N(CCCl)CCCl)NCCCO1 (stereo unspecified) [Cyclophosphamide] | 0.894 ± 0.2 | 0.913 ± 0.0021 | 0.75 | 1.09 ± 0.028
CC(=O)OCC1=C(C(=O)O)N2C(=O)[C@@H](N)[C@H]2SC1 [Cephalosporanic acid, 7-amino] | 0.819 ± 0.17 | 1.136 ± 0.0094 | 1 | 0.977 ± 0.06
C[N+]1([O-])[C@@H]2C[C@@H](OC(=O)[C@H](CO)c3ccccc3)C[C@H]1[C@@H]1O[C@@H]12 (stereo partly specified) [Scopolamin-N-oxide hydrobromide] | 0.883 ± 0.35 | 1.03 ± 0.018 | 0.909 | 0.9285 ± 0.0031
C(#CCN1CCCC1)CN1CCCC1 [Tremorine dihydrochloride] | 1.25 ± 0.52 | 0.9472 ± 0.008 | 0.75 | 1.03 ± 0.015
O=C1CC[C@@]2(O)[C@H]3Cc4ccc(O)c5c4[C@@]2(CCN3CC2CC2)[C@H]1O5 [Naltrexone hydrochloride dihydrate] | 0.749 ± 0.22 | 1.124 ± 0.0082 | 0.833 | 1.03 ± 0.058
CN1C[C@H](C(=O)N[C@]2(C)O[C@@]3(O)[C@@H]4CCCN4C(=O)[C@H](Cc4ccccc4)N3C2=O)C[C@@H]2c3cccc4[nH]cc(c34)C[C@H]21 [Dihydroergotamine tartrate] | 1.15 ± 0.56 | 1.0661 ± 0.00016 | 0.833 | 0.948 ± 0.015
CCCN1C[C@H](CSC)C[C@@H]2c3cccc4[nH]cc(c34)C[C@H]21 [Pergolide mesylate] | 1.26 ± 0.37 | 1.01 ± 0.019 | 1 | 0.997 ± 0.029
CC(O)(CS(=O)(=O)c1ccc(F)cc1)C(=O)Nc1ccc(C#N)c(C(F)(F)F)c1 (stereo unspecified) [Bicalutamide] | 1.14 ± 0.56 | 1.04 ± 0.023 | 0.75 | 0.971 ± 0.002
NCCCNCCSP(=O)(O)O [Amifostine] | 0.91 ± 0.29 | 1.04 ± 0.037 | 0.833 | 1.02 ± 0.074
CC(N)C(O)c1ccccc1 (stereo unspecified) [Phenylpropanolamine hydrochloride] | 0.921 ± 0.29 | 0.982 ± 0.054 | 0.917 | 1.07 ± 0.027
O=c1[nH]oc2c1CCNC2 [THIP Hydrochloride] | 0.923 ± 0.31 | 1.08 ± 0.012 | 0.917 | 0.961 ± 0.03
CNC(=O)Oc1ccc2c(c1)[C@]1(C)CCN(C)[C@@H]1N2C [Eserine hemisulfate salt] | 1.12 ± 0.17 | 1 ± 0.0036 | 1 | 0.981 ± 0.013
Cc1cccc(C)c1NC1=NCCCS1 [Xylazine] | 0.757 ± 0.26 | 0.997 ± 0.018 | 0.833 | 0.966 ± 0.057
COc1ccc(OC)c(C(O)C(C)N)c1 (stereo unspecified) [Methoxamine hydrochloride] | 0.886 ± 0.22 | 0.9725 ± 0.0077 | 0.75 | 0.976 ± 0.021
C=C1CC[C@@]2(O)[C@H]3Cc4ccc(O)c5c4[C@@]2(CCN3CC2CC2)[C@H]1O5 [Nalmefene hydrochloride] | 0.938 ± 0.31 | 1.016 ± 0.01 | 0.75 | 1.007 ± 0.0021
C=C1C[C@@H]2[C@H](CC[C@]3(C)C(=O)CC[C@@H]23)[C@@]2(C)C=CC(=O)C=C12 [Exemestane] | 0.893 ± 0.38 | 0.932 ± 0.065 | 0.727 | 1.25 ± 0.036
CCOC(=O)c1cncn1[C@H](C)c1ccccc1 [Etomidate] | 0.978 ± 0.27 | 0.949 ± 0.067 | 0.833 | 1.03 ± 0.011
NCC1(CC(=O)O)CCCCC1 [Gabapentin] | 0.802 ± 0.29 | 0.9761 ± 0.0014 | 0.75 | 0.981 ± 0.016
C[C@@H]1O[C@@H](O[C@@H]2C=C3CC[C@@H]4[C@H](CC[C@]5(C)[C@@H](c6ccc(=O)oc6)CC[C@]45O)[C@@]3(C)CC2)[C@H](O)[C@H](O)[C@H]1O [Proscillaridin A] | 3.66 ± 1.1 | 0.716 ± 0.029 | 0 | 1.2604 ± 0.00066
